Data as given in ChEMBL document CHEMBL1201862, “PubChem BioAssay data set” (2004).
Screen size: about 400,000 compounds; about 2,100 (0.53%) were called active. Another 14% or so got no clear call; they are omitted. The sample holds actives, similar compounds and a random draw of the others, so the mix is not that of the screen. How the calls were made is not given here.

Target: Ataxin-2 (Homo sapiens) (UniProt Q99700)
Assay: qHTS for Inhibitors of ATXN expression.
Assay type: functional

Ataxin-2 (Homo sapiens), sequence (Q99700 whole entry): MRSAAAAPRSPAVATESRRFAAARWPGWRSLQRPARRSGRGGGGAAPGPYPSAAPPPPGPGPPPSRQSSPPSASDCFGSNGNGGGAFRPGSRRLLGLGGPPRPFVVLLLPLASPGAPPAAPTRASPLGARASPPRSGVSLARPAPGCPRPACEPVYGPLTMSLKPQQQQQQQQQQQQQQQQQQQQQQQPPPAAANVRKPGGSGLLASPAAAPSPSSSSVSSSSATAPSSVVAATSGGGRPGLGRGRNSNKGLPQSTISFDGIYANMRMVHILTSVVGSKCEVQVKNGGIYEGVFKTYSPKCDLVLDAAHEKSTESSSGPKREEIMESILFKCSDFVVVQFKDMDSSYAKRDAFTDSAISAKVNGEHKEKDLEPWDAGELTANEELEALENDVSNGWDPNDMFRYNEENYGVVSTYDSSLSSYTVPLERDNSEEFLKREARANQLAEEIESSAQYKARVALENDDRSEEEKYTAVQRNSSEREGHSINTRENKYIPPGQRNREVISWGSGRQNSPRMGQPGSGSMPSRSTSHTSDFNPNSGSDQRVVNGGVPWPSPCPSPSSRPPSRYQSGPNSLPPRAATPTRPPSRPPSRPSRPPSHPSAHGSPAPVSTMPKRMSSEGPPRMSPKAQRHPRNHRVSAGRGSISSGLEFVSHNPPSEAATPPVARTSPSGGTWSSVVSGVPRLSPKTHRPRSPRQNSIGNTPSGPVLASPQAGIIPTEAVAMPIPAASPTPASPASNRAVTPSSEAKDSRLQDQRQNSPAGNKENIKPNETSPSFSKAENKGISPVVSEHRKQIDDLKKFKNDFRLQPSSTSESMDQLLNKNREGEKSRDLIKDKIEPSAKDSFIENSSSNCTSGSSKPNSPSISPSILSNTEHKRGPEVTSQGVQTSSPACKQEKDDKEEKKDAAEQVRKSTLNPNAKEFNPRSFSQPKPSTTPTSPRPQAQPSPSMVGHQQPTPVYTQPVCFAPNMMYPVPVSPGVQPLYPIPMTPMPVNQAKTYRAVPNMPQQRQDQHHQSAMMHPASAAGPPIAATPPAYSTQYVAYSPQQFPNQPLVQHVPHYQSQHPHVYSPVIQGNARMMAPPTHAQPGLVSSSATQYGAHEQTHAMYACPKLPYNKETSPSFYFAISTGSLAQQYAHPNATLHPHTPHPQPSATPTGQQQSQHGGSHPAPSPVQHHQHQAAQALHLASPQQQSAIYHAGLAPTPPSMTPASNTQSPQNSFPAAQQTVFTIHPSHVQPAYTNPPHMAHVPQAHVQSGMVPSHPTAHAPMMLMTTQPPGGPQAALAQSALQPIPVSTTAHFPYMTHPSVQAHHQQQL

Structure (SMILES)	Potency
Cc1ccc(Cl)cc1-n1c(=O)c2sc3ccccc3c2n(CC(=O)NC2CCCC2)c1=O	11.2 µM (active)
COc1ccccc1CNC(=O)c1cnn(-c2nccc(-c3cccs3)n2)c1C	inactive
c1ccc(CN2CCN(CCCNc3ccc4nnc(-c5ccccc5)n4n3)CC2)cc1	22.4 µM (active)
Clc1ccc(OCCCNCc2ccccc2)c(Br)c1	39.8 µM (active)
CN(CCC#N)C(=O)COC(=O)c1c2c(nc3ccccc13)/C(=C/c1ccco1)CC2	inactive
O=C(NCc1cccnc1)/C(=C\c1ccc(-c2ccc(Cl)c(Cl)c2)o1)S(=O)(=O)c1ccccc1	22.4 µM (active)
Cc1ccc(N2C(=O)c3[nH]nc(-c4ccc(Cl)cc4)c3C2c2ccc(F)cc2)cc1 (configuration not stated)	39.8 µM (active)
CN(C1CCCCC1)S(=O)(=O)c1ccc(SCC(=O)C(C)(C)C)nc1	inactive
COC(=O)c1cc2c(=O)n3ccccc3nc2n(Cc2cccnc2)c1=N	inactive
Cc1ccc(C(C)NC(=O)C23CC4CC(CC(C4)C2)C3)cc1 (configuration not stated)	inactive
O=C(c1ccccc1)c1cccc(C(=O)c2ccccc2)c1	inactive
CNc1nc(NCC2CCCCC2)c2sccc2n1	12.6 µM (active)
CCOc1cccc(CN2CCCC(C(=O)c3cccc(C(F)(F)F)c3)C2)c1O (configuration not stated)	inactive
Oc1c(Cl)cc(Cl)cc1/C=N/c1ccc(N2CCOCC2)cc1	inactive
O=C1OCCN1C(=O)[C@H]1[C@H](c2ccccc2)C(c2ccccc2)=NN1c1ccc(Br)cc1	inactive
COc1ccccc1/N=c1\oc2cc(O)ccc2cc1C(N)=O	inactive
COc1ccc(-c2cc3ccc(O)cc3oc2=O)cc1OC	inactive
CNc1c2cccc(C)c2nc2c(C(=O)NCCN(C)C)cccc12	0.794 µM (active)
Cn1cc(/C=N\O)nc2c(=O)n(-c3ccccc3)c(=O)nc1-2	inactive
COc1cccc(/C=C/C(=O)Nc2cccc(C(C)=O)c2)c1OC	inactive
CCc1ccc(CN2CCN(c3ncccn3)CC2)cc1	inactive
CCCCC(=O)Nc1nn(CC)c2nc3c(C)cccc3cc12	inactive
O=C1OCc2ccc(NS(=O)(=O)c3ccc(C(F)(F)F)cc3)cc21	inactive
CCCn1c(=O)n(CC(=O)NCC2CCCO2)c(=O)c2c3c(sc21)COC(C)(C)C3 (configuration not stated)	inactive
NC(Cc1ccc(F)cc1)c1csc(Nc2ccc(C(=O)c3ccccc3)cc2)n1 (configuration not stated)	39.8 µM (active)
COc1ccccc1CC(NC(C)=O)C(=O)NC1CCN(C(=O)NCc2ccccc2)CC1 (configuration not stated)	inactive

Structure (SMILES)	Potency
COc1cc(C(=S)N2CCOCC2)ccc1OC(=O)c1ccc(Br)cc1	inactive
CN(/N=C/c1cc(Cl)cc(Cl)c1O)C(=S)NC(C)(C)C	inactive
Cc1ccc(CSc2nnc(SCC(=O)N/N=C/c3c[nH]c4ccccc34)s2)cc1	5.97 µM (active)
O=C(CN1C(=O)NC(Cc2c[nH]c3ccccc23)C1=O)Nc1ccc(F)c(F)c1F (configuration not stated)	inactive
CC(=O)Nc1ccc(N/C=C(\C=O)c2nc3ccccc3o2)cc1	inactive
Nn1cnnc1SCC(=O)N1CCc2ccccc2C1	inactive
CCN(CC)C(=O)c1cccc(-c2csc(C(O)c3ccccc3)n2)c1 (configuration not stated)	35.5 µM (active)
CN(C)c1ccc(/C=C2\CCCc3c2nc2ccccc2c3C(=O)O)cc1	inactive
C=CCNC(=O)c1ccccc1NC(=O)Cc1ccccc1[N+](=O)[O-]	inactive
CCN1C(=O)CC(c2ccccc2)N(C2CCCC2)c2nc(Nc3ccc(C(=O)NC4CCN(C)CC4)cc3OC)ncc21 (configuration not stated)	25.1 µM (active)
COCC(C)n1c(SCc2cc(=O)n3cc(C)ccc3n2)nc2ccccc2c1=O (configuration not stated)	inactive
Cc1ccc([C@H]2C[C@H](O)[C@@H](n3cc(C4CC4)nn3)CN2Cc2cccs2)cc1	35.5 µM (active)
O=C(c1ccccc1)c1sc(Nc2ccc3c(c2)OCO3)nc1-c1ccccc1	inactive
CC(C)=Cc1c(O)n2ccccc2nc1=O	inactive
C=C(C)c1nc(Oc2ccccc2)nc(Oc2ccccc2)n1	33.6 µM (active)
Cc1ccc(S(=O)(=O)N2CCCCC2)cc1C(=O)N(C)CC(=O)Nc1ccc(Cl)c(C(F)(F)F)c1	35.5 µM (active)
Cc1ccc(CNC(=O)c2cc3c(=O)n4ccccc4nc3n(CC3CCCO3)c2=N)cc1 (configuration not stated)	inactive
COCC(=O)N(CCN(C)C)Cc1cc2cc3c(cc2nc1Cl)OCO3	inactive
Cc1sc2nc3ccc(NCc4ccco4)nn3c(=O)c2c1C	inactive
COc1cccc(S(=O)(=O)N(C)C[C@@H]2OCc3cnnn3CCCC(=O)N([C@@H](C)CO)C[C@H]2C)c1	inactive
O=C1NCCCC1C(=O)N/N=C/c1ccc(Cl)cc1 (configuration not stated)	inactive
CC(=O)c1ccc(-c2ccc(C(=O)N(C)Cc3nc(O)c4ccccc4n3)o2)cc1	inactive
Cc1ccc(S(=O)(=O)NCCCCCC(=O)NCCc2ccccc2)cc1	inactive
CCn1c(=N)c(C(=O)NCc2ccccc2)cc2c(=O)n3cccc(C)c3nc21	inactive
CC(C)CCN1C(=O)C2(OCCCO2)c2cc(Cl)ccc21	inactive
CC1(Cc2cc(Cl)ccc2C(F)(F)F)C(=O)Nc2ccc(-c3ccc(F)c(Cl)c3)cc21 (configuration not stated)	28.2 µM (active)

Structure (SMILES)	Potency
CN(C)C(=O)CCc1ccc2c3c([nH]c2c1)[C@]1(C)[C@@H](C(=O)N2CCCCC2)C[C@H](CC(=O)NCC24C[C@H]5C[C@@H](C2)C[C@@H](C4)C5)C(=O)N1CC3	39.8 µM (active)
CNC(=O)CSc1nc2ccccc2c(=O)n1C1CCCCC1	inactive
O=C(c1cc2c(=O)n3ccccc3nc2s1)N1CCN(Cc2ccc3c(c2)OCO3)CC1	inactive
Cn1c(-c2c(N)n(CCCc3ccccc3)c3nc4ccccc4nc23)nc2ccccc21	inactive
CC(C)N1CCc2c(sc(NC(=O)Cc3ccccc3)c2C#N)C1	inactive
O=C(CCCSc1nc(O)c2ccccc2n1)c1ccccc1	inactive
c1ccc(C2=NN=C(c3ccncc3)c3ccc4ccccc4c3N2)cc1	inactive
O=C(CCCCCn1c(=S)[nH]c2ccc(N3CCOCC3)cc2c1=O)NCc1ccc2c(c1)OCO2	inactive
Cc1csc(NC(=O)C2CCN(C(=O)c3ccccc3C)CC2)n1	inactive
Clc1ccc(C2=CC(c3ccco3)n3ncnc3N2)cc1 (configuration not stated)	inactive
CCN(CC)c1ccc2c(C)c(CN3CCOCC3)c(=O)oc2c1	inactive
CCCN1CCN(c2ncnc3sc(C(=O)Nc4ccc(C(C)C)cc4)c(C)c23)CC1	31.6 µM (active)
NC(=O)c1sc2nc(-c3ccccc3)c3c(c2c1N)CCCC3	inactive
CN1C(=O)c2cccc3c(Br)ccc(c23)C1=O	inactive
COC(=O)C1=C(C)NC(=O)NC1c1ccc(N2CCC(c3ccccc3)=N2)cc1 (configuration not stated)	inactive
O=C(Nc1ccc(N2CCN(C(=O)c3ccco3)CC2)cc1)c1cc(Br)ccc1Cl	35.5 µM (active)
Cc1cc(C)nc(OC(C(=O)O)C(OCCc2ccccc2)(c2ccc(F)cc2)c2ccc(F)cc2)n1 (configuration not stated)	inactive
CC(C)CC1c2[nH]c3ccccc3c2CCN1C(=O)CCC(=O)N(C)C (configuration not stated)	inactive
O=C1CSc2ccc(S(=O)(=O)NCc3ccc(F)cc3)cc2N1	inactive
COc1ccc(Cn2cc(C(=O)c3ccc(C)cc3)c(=O)c3cc(OC)c(OC)cc32)cc1	11.2 µM (active)
CC(NC(=O)OCc1ccccc1)C(=O)Oc1cc2oc(=O)cc(-c3ccccc3)c2cc1Cl (configuration not stated)	inactive
Nc1c(C(=O)Nc2ccccc2Br)sc2nc(-c3cccs3)ccc12	inactive
Cc1c(O)ccc2c(CN3CCN(Cc4ccccc4)CC3)cc(=O)oc12	inactive
Cc1cc(N=Nc2ccc(C)c(N=Nc3cc(C)c(N)cc3N)c2)c(N)cc1N	39.8 µM (active)
CCC(NC(=O)Nc1nnc(C(F)(F)F)s1)(C(F)(F)F)C(F)(F)F	31.6 µM (active)
Oc1c(Cl)cc(Cl)cc1/C=N\c1cc(C(F)(F)F)ccc1N1CCc2ccccc2C1	inactive

Structure (SMILES)	Potency
O=[N+]([O-])c1cc(C(F)(F)F)cc([N+](=O)[O-])c1NCCN=C(S)Nc1ccc(Cl)c(Cl)c1	39.8 µM (active)
CC(C)(C)[S+]([O-])N1Cc2cc(C(=O)NCc3ccc4c(c3)OCO4)nc(-c3cccc(-c4cc5ccccc5o4)c3)c2[C@@H]1CCO (some centres not stated)	31.6 µM (active)
Cc1cc(C)cc(NC(S)=NCCN(C2CCCCC2)C2CCCC2)c1	39.8 µM (active)
Cc1onc(-c2ccccc2)c1C(=O)OCCOc1ccccc1F	inactive
NC(=O)c1ccsc1NC(=O)COC(=O)CNC(=O)c1ccc(F)cc1	inactive
Cc1ccc(S(=O)(=O)N2CCN(C(=O)COC(=O)Cc3ccc(Cl)cc3)CC2)c(C)c1	inactive
O=C(Cc1csc(Nc2nc(S)nc3ccccc23)n1)N1CCN(c2cccc(Cl)c2)CC1	inactive
CCC/C(C#Cc1ccc(N(C)C)cc1)=C1/c2ccccc2C(=O)N1c1ccccc1	inactive
Cc1nnc(Sc2cc(NCCO)c([N+](=O)[O-])c3nonc23)s1	28.2 µM (active)
COCCN(CCOC)C(=O)CSc1ccc(S(=O)(=O)N2CCN(C)CC2)cn1	inactive
Cc1ccc(-c2cn3nc(-c4ccccc4)c(-c4ccccc4)nc3n2)cc1	inactive
CCn1cc([N+](=O)[O-])c(C(=O)N2N=C(c3ccc(Cl)c(Cl)c3)CC2c2ccccc2O)n1 (configuration not stated)	39.8 µM (active)
CC(=O)Oc1ccc2ccc(=O)oc2c1	inactive
COc1cccc(C=O)c1OCCCOc1cccc2cccnc12	39.8 µM (active)
C[C@H]1CN([C@@H](C)CO)C(=O)Cc2cc(NC(=O)CCC(F)(F)F)ccc2O[C@H]1CN(C)Cc1ccc(-c2ccccc2)cc1	35.5 µM (active)
C(=N\Nc1ncnc2ccccc12)/c1ccccc1	inactive
Cc1cc(/C=C(/C#N)c2nc3ccccc3[nH]2)c(C)n1-c1ccccc1C(=O)O	inactive
Cc1ccc(Nc2nc(N)nc(CCl)n2)c(C)c1	14.1 µM (active)
CN(C)/C=N/C(=S)Nc1ccc(Cl)cc1	inactive
CCC1CCCCN1S(=O)(=O)c1ccc(C(=O)Nc2sc3c(c2C(=O)NC)CCC3)cc1 (configuration not stated)	inactive
Oc1nc2ccccc2nc1Cc1ccc(Cl)cc1	inactive
CCN1/C(=C\c2ccc3ccccc3[n+]2CC)Sc2cc(C)ccc21	44.7 µM (active)
CC(=O)Nc1ccc(S(=O)(=O)[N-]c2nc3ccccc3nc2-[n+]2ccc(NC(=O)c3ccccc3)cc2)cc1	inactive
COc1ccccc1CCN1COc2c(cc3c(C)c(C)c(=O)oc3c2C)C1	inactive
